The text below walks through data of PubChem BioAssay AID602244 (Sanford-Burnham Center for Chemical Genomics, 2012).

The campaign covered roughly 360,000 compounds. About 1,300 (0.36%) were called active. The sample as a whole holds a higher share of actives than the screen did. A number with no mark means an inactive call. Rule as the data show it: active = inhibition above about 34% (passing the limit was not always enough); inactive = the rest.

The target of the experiment is C-X-C chemokine receptor type 6 (Homo sapiens) (UniProt O00574). As to the kind of experiment: CXCR6 receptor inhibitors, primary screen, cell-based, beta-arrestin, luminescence, CHO-K1 PathHunter, 1536-well (AID 602244).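 Also: antagonist mode with CXCL16 agonist at 10 nM final; 0% = 10 nM CXCL16 with DMSO and 100% = unstimulated wells without agonist.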 Conditions: at 20 µM, stronger effect = higher value.
C-X-C chemokine receptor type 6 (Homo sapiens), sequence (O00574 whole entry, looked up): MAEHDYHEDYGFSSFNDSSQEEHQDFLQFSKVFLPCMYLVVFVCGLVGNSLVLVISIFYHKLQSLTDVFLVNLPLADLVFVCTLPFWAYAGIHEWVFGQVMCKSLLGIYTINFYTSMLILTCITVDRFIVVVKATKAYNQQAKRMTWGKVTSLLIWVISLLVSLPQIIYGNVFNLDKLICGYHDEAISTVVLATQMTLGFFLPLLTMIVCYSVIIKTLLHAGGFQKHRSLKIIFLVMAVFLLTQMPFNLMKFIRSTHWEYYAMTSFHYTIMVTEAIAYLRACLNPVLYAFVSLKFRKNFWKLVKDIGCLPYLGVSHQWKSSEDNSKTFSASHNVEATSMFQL
Usually inhibition stands for the drop in the measured response relative to a control, in per cent. Regarding `Cc1cccc(N2C(=O)NC(=O)/C(=C\c3cnn(-c4ccccc4)c3)C2=O)c1`, the inhibition was 51.1% (active).

With `C=CCN1C(=O)C2(C(C(=O)OCC)=C(N)Oc3c2c(=O)oc2ccccc32)c2ccccc21` (stereo not given), the inhibition is -2.4%.

Turning to `C/C=C/CC1(CC)C(=O)NC(=S)NC1=O`, the inhibition is -5.1%.

For `Cc1cc(C)cc(NC(=S)NC2CC3CCCC(C2)N3Cc2cccs2)c1` (stereo not given), the inhibition was 3.2%.

Consider `CNC(=O)O/N=C(\N)Cc1csc2ccc(Cl)cc12`, for which the inhibition is 0%.

As to `COc1ccc(S(=O)(=O)NCc2ccc(C(=O)N3CCC4(CC3)OCCO4)cc2)cc1`, the inhibition was 3.3%.

In the case of `CCCC[N+]1(C)C2CC(OC(=O)C(CO)c3ccccc3)CC1C1OC12` (stereo not given), the inhibition is 0.8%.

Take `CCCCC(=O)N/N=C/c1c(O)n(CC)c(=S)n(CC)c1=O`: the inhibition was 58.7% (active).

On to `CCOC(=O)C1=C(C)OC(N)=C(C(=O)OC)C12C(=O)Nc1ccc(Br)cc12` (stereo not given), for which the inhibition is 9.8%.

On to `Oc1cc2c(cc1CN1CCN(c3ccccc3)CC1)OCO2`, for which the inhibition is 5.6%.

For the compound `O=C(N/N=C/c1c(O)n(Cc2ccccc2)c(=O)[nH]c1=O)c1ccccc1`, the inhibition is 7.9%.

For `O=C1NC(=O)C(CCOc2ccccc2)(CCc2ccccc2)C(=O)N1`, the inhibition is -10%.

For the compound `Cc1ccc(-c2nn(CCC#N)cc2C(=O)O)cc1C`, the inhibition was 9.5%.

In the case of `CC(=O)OC1C2(CC3N4C(=O)C5(CO)SSC4(CC31O)C(=O)N5C)OC(C)C(C)(C)C2=O` (stereo not given), the inhibition was 99.4% (active).

As to `Cn1c(O)c(C=NCCCC(=O)O)c(=O)n(C)c1=O`, the inhibition is -3.2%.
